The nature of experiment [1]: A CellTox Green Cytotoxicity Assay to monitor cytotoxicity in HEK293 cells - 32 hour (AID 1224881). Also: nearly all actives have a fitted effect of over 40% in size. In a few lines: (§1)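 Cells (HEK293, 600/well) and dye reagent are dispensed together. After 5 h at 37 C, 23 nL compound is pinned in. Plates stay at 37 C for 40 h with fluorescence read at 0h, 8h, 16h, 24h, 32h and 40h.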
The nature of experiment [2]: A CellTox Green Cytotoxicity Assay to monitor cytotoxicity in HepG2 cells - 0 hour (AID 1224882). Also: nearly all actives have a fitted effect of over 35% in size. Put shortly: (§2)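 Cells and non-lytic dye reagent are dispensed together (600 HepG2 cells/well) and incubated 5 h before DMSO compound transfer. Kinetic fluorescence is then recorded in the same wells during 40 h at 37 C.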
The nature of experiment [3]: A CellTox Green Cytotoxicity Assay to monitor cytotoxicity in HepG2 cells - 32 hour (AID 1224883). Also: nearly all actives have a fitted effect of over 50% in size. Put shortly:
as §2

Experiment [4] is described as follows: A CellTox Green Cytotoxicity Assay to monitor cytotoxicity in HEK293 cells - 8 hour (AID 1224884). Also: nearly all actives have a fitted effect of over 35% in size. Put shortly:
as §1

A short description of experiment [5]: qHTS RealTime-Glo MT Cell Viability Assay in HepG2 cells - 16 hour (AID 1224885). Also: nearly all actives have a fitted effect of over 50% in size. In a few lines: (§3)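 HepG2 cells were seeded at 600 cells/well together with NanoLuc luciferase and a cell-permeant prosubstrate, preincubated 5 h at 37 C/5% CO2, then pin-dosed with compounds in DMSO. Nonlytic luminescence from viable cells was read at each time point.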
Experiment [6] can be described thus: qHTS RealTime-Glo MT Cell Viability Assay in HEK293 cells - 24 hour (AID 1224886). Also: top concentration of the series differs between compounds; nearly all actives have a fitted effect of over 50% in size. In a few lines:
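HEK293 cells were seeded at 600 cells/well together with NanoLuc luciferase and cell-permeant prosubstrate, preincubated 5 h at 37 C/5% CO2, then given compound in DMSO by pintool. Luminescence from viable-cell prosubstrate reduction was read repeatedly over 40 h.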
Background: In qHTS, concentration-response curves come from the screen itself.

A short description of experiment [7]: qHTS RealTime-Glo MT Cell Viability Assay in HEK293 cells - 8 hour (AID 1224887). Also: top concentration of the series differs between compounds; nearly all actives have a fitted effect of over 50% in size. Put shortly: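 Real-time viability in HEK293: signal arises when living cells convert a prosubstrate for NanoLuc in the medium, so luminescence tracks viable cell number. Compound (23 nL, DMSO) added 5 h post-seeding; kinetic reads at 0–40 h, 37 C.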
The nature of experiment [8]: qHTS RealTime-Glo MT Cell Viability Assay in HepG2 cells - 0 hour (AID 1224889). Also: nearly all actives have a fitted effect of over 50% in size. In a few lines:
as §3

The nature of experiment [9]: A CellTox Green Cytotoxicity Assay to monitor cytotoxicity in HepG2 cells - 8 hour (AID 1224890). Also: nearly all actives have a fitted effect of over 45% in size. Put shortly:
as §2

Experiment [10] in a line: qHTS assay to identify small molecule antagonists of the estrogen receptor alpha (ER-alpha) signaling pathway using the BG1 cell line in the presence of 0.1 nM 17-beta-estradiol - cell viability counter screen (AID 1259241). Also: nearly all actives have a fitted effect of over 40% in size. Put shortly: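 VM7Luc4E2 cells (endogenous full-length ER-alpha, 4xERE-luciferase), cultured 5 days in charcoal-stripped serum, exposed to compounds with 0.1 nM 17beta-estradiol (final) for 22 hr at 37C. Viability read in same wells as live-cell protease fluorescence after 30 min.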

The nature of experiment [11]: qHTS assay to identify small molecule antagonists of the androgen receptor (AR) signaling pathway using the MDA cell line in the presence of 0.5 nM R1881 - cell viability counter screen (AID 1259242). Also: nearly all actives have a fitted effect of over 45% in size. Put shortly:
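Steps: plate MDA-kb2 cells, rest 5 hr at 37C without CO2; pin in compounds in DMSO; add R1881 to 0.5 nM final; incubate 16 hr; add CellTiter-Fluor, 30 min; read fluorescence.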

Experiment [12] deals with Estrogen receptor (Homo sapiens) (UniProt P03372). In words: qHTS assay to identify small molecule antagonists of the estrogen receptor alpha (ER-alpha) signaling pathway using the BG1 cell line in the presence of 0.1 nM 17-beta-estradiol (AID 1259244). Also: nearly all actives have a fitted effect of over 50% in size. Put shortly: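 Antagonist mode: compounds in DMSO are pinned onto VM7Luc4E2 reporter cells, 0.1 nM final 17beta-estradiol is added, and after 22 h at 37C luciferase luminescence is measured with ONE-Glo.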
Estrogen receptor (Homo sapiens), sequence (P03372 whole entry, looked up): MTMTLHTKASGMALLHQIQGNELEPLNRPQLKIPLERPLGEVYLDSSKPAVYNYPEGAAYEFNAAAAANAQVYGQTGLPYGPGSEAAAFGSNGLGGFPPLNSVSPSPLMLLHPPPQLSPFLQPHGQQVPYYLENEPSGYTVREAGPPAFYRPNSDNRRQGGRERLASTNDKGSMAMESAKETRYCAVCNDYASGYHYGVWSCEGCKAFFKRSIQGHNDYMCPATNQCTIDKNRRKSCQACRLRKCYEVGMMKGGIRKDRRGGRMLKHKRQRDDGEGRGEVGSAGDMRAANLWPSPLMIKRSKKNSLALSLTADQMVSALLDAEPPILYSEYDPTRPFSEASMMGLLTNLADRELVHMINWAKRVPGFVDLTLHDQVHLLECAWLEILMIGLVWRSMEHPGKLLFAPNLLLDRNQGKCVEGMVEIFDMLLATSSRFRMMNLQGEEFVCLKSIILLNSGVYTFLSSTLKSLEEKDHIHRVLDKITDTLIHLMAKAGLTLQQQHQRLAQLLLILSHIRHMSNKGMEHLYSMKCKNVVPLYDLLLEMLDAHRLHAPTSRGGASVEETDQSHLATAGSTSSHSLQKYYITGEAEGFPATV

Experiment [13] in a line: qHTS assay to identify small molecule HDAC inhibitors (AID 1259364).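 Also: wild-type HCT-116 cells with endogenous class I/II HDAC activity; top concentration of the series differs between compounds; nearly all actives have a fitted effect of over 45% in size.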 In a few lines:
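Cells (HCT-116, wild type) are seeded at 1,500 per well, incubated overnight, treated with compound in DMSO for 2 hr, then developed with HDAC-Glo I/II reagent for 30 min at room temperature.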

The nature of experiment [14]: qHTS assay to identify small molecule HDAC inhibitors - cell viability counter screen (AID 1259365). Put shortly: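 Wild-type HCT-116 cells, 1,500/well, cultured overnight, then compound-treated 2 h at 37 C. Viability measured as ATP luminescence with CellTiter-Glo after 30 min at room temperature.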
The nature of experiment [15]: qHTS assay to identify small molecule agonists of the sonic hedgehog signaling (Shh) pathway - cell viability counter screen (AID 1259366). Also: nearly all actives have a fitted effect of over 50% in size. Also: potency is read from the fitted curve at half-maximal effect. Put shortly: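 NIH/3T3-derived Gli1-Luc reporter cells, 2,000 per well, received compound after 4 h and were treated about 23 h at 37C. Viability measured in the same wells by CellTiter-Fluor fluorescence after 1 h.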
A short description of experiment [16]: qHTS assay to identify small molecule antagonists of the sonic hedgehog signaling (Shh) pathway - cell viability counter screen (AID 1259367). Also: nearly all actives have a fitted effect of over 55% in size. Also: potency is read from the fitted curve at half-maximal effect. In a few lines: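 Cytotoxicity was assessed in parallel with Shh reporter activity by measuring live-cell protease fluorescence (CellTiter-Fluor) in NIH/3T3 cells stably carrying Gli1-Luc, treated with compound under conditioned medium stimulation for 23 hr plus 1 hr reagent incubation.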

Experiment [17] can be described thus: qHTS assay to identify small molecule agonists of the sonic hedgehog signaling (Shh) pathway (AID 1259368; calls by dose curve;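 also: NIH/3T3-derived 3T3Gli1-Luc cells carrying a stable Gli1-driven firefly luciferase reporter; series mostly up to about 92 µM; nearly all actives have a fitted effect of over 15% in size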). Put shortly:
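Cells of a mouse NIH/3T3 clone stably expressing luciferase under the Gli1 transcriptional response element are exposed to test chemicals for 24 hr at 37 C. Pathway activation is detected as a rise in luminescence.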

A short description of experiment [18]: qHTS assay to identify small molecule phospholipidosis (PLD) inducers (AID 1259344; active = well fitted curve in the direction sought with a large enough effect; an effect the other way counts as inactive or inconclusive). In a few lines: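 Cells (HepG2, 900 per well) attach for 4 h, receive LipidTOX Red and compound together, incubate 24 h at 37 C, are fixed 30 min with paraformaldehyde/Hoechst, then imaged at one site per well.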

Results on seven molecules are retold here after PubChem BioAssay (Tox21).

SMILES strings stand for the structures. Records with an inconclusive call do not appear. Active and inactive are the calls of the source. Unless noted, calls follow the shape of the dose curve; as a rule, active = well fitted curve in the direction sought with a large enough effect in the repeat runs; inconclusive = weak or mixed curves; inactive = no such curve, though single readings can be large; an effect the other way counts as inactive or inconclusive.

On to `O=C(Cc1ccccc1)OCCc1ccccc1`, for which the Potency entry in experiment [1], in experiment [2], in [3], in experiment [4], in experiment [5] and in experiment [6] was “inactive” in each case. Besides, the Potency entry in [7], in experiment [9], in experiment [10], in experiment [11], in experiment [12] and in experiment [13] was “inactive” each time. Moreover, the Potency result in experiment [14], in experiment [15], in [16] and in [17] was “inactive” each time. The call in [8] was inactive.
For `O=C(N/N=C/c1ccc([N+](=O)[O-])o1)c1cc([N+](=O)[O-])cc([N+](=O)[O-])c1O`, the Potency result in experiment [1], in [2], in experiment [3], in experiment [4], in experiment [5] and in experiment [6] was “inactive” in each case. Further, the Potency result in experiment [7], in experiment [9], in experiment [13] and in [17] was “inactive” in each case. For the same molecule, the molecule was called inactive in experiment [8] and in experiment [18]. Also, the Potency in experiment [15] and in experiment [16] was 10.6 µM (active) each time.
For the molecule `CCN(C(C)=O)c1cccc(-c2ccnc3c(C#N)cnn23)c1`, the Potency result in experiment [1], in experiment [2], in experiment [3], in experiment [4], in experiment [5] and in experiment [6] was “inactive” each time. Moreover, the Potency result in [7], in [9], in experiment [10], in experiment [11], in experiment [12] and in experiment [13] was “inactive” in each case. Besides, the Potency result in experiment [14], in experiment [15], in experiment [16] and in [17] was “inactive” throughout. The molecule was called inactive in experiment [8] and in [18].
Take `C[N+]1(CCF)[C@@H]2CC[C@H]1CC(OC(=O)C(O)(c1ccccc1)c1ccccc1)C2` (stereo not given in full): the Potency entry in [1], in experiment [2], in experiment [3], in experiment [4], in experiment [5] and in experiment [6] was “inactive” each time. The Potency entry in [7], in experiment [9], in [10], in experiment [11], in [13] and in experiment [14] was “inactive” each time. The Potency result in [15], in experiment [16] and in experiment [17] was “inactive” throughout. Besides, the call in [8] and in experiment [18] was inactive.
In the case of `Oc1cccc(Cl)c1`, the Potency entry in [1], in experiment [2], in experiment [3], in experiment [4], in experiment [5] and in experiment [6] was “inactive” throughout. In addition, the Potency result in experiment [7], in experiment [9], in [10], in experiment [11], in [12] and in [13] was “inactive” each time. For the same molecule, the Potency entry in experiment [14], in [15], in experiment [16] and in [17] was “inactive” each time. Further, the molecule was classed as inactive in experiment [8].
Regarding `OCCCl`, the Potency entry in experiment [1], in experiment [2], in experiment [3], in experiment [4], in experiment [5] and in experiment [6] was “inactive” each time. Moreover, the Potency entry in [7], in [9], in [10], in experiment [11], in experiment [13] and in experiment [14] was “inactive” in each case. Moreover, the Potency result in experiment [15], in experiment [16] and in [17] was “inactive” each time. Also, in [8], the molecule was called inactive.
With `CC(C)CCCCCCCOC(=O)c1ccccc1C(=O)OCCCCCCCC(C)C`, the Potency entry in experiment [1], in [2], in experiment [3], in [4], in experiment [5] and in [6] was “inactive” throughout. For the same molecule, the Potency result in experiment [7], in [9], in experiment [10], in [11], in experiment [13] and in experiment [14] was “inactive” each time. Moreover, the Potency entry in [15], in experiment [16] and in [17] was “inactive” each time. The molecule was classed as inactive in experiment [8].
